Here are results for 20 molecules from PubChem BioAssay.

Assay [1] in a line: liver-stage malaria parasite load reduction – cell-based, known kinase inhibitor set, luminescence, hepatoma host viability (AID 624392).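 Further: infected cells incubated roughly two days before readout.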 Conditions: Plasmodium liver stage in hepatoma cells, luciferase luminescence, concentration not given here; liver cell % of control: measured here: host liver cell viability; parasite % of control: stronger effect = lower value.
Assay [2] in a line: altered dexamethasone sensitivity, NF-kB reporter, cell-based, luciferase, IL-1B stimulus (AID 624486).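 On percent of negative control (+Dex): 100% = mean signal of vehicle control wells on the plate.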 Conditions: IL-1B + dexamethasone, luminescence; percent of negative control (+Dex): actives lie on both sides, concentration not given here; z-score: measured here: IL-1B alone, no Dex.
Assay [3] deals with Cellular tumor antigen p53 (Homo sapiens) (UniProt P04637). The assay can be described thus: GFP-p53 level modulators in HPV16+ cells – imaging, known kinase inhibitor set, EGFP/DsRed ratio (AID 1053116).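 Further: cells exposed to compounds for 24 h at 37 °C before reading.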 Conditions: GFP-p53 stability, stronger effect = higher value; EGFP object count: measured here: GFP-p53 positive objects count.
Cellular tumor antigen p53 (Homo sapiens), sequence (P04637 whole entry, looked up): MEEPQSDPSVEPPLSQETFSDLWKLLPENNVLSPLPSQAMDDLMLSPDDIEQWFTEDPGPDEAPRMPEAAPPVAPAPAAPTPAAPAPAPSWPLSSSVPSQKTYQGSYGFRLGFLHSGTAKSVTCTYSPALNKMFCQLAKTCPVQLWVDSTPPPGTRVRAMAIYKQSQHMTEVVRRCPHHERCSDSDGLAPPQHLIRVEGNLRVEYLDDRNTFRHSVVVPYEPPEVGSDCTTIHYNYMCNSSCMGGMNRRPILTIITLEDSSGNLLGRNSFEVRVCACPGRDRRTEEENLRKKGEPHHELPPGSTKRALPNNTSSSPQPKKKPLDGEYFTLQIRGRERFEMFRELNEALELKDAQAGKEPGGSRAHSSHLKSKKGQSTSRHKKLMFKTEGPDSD
Assay [4] can be described thus: inducers of IRF3 signaling, differentiated THP-1 – cell-based, PMA-stimulated THP-1, luminescence (AID 1053176). Conditions: PMA-differentiated THP-1, IRF3 reporter luminescence; stronger effect = higher value.

Several values for one entry are separate records, joined by “and”; a condition that tells them apart may be missing. Equal values may be shown once. Activity calls are given as the source filed them. How the calls were made is not given here.

On to `N#Cc1cccc(C(=O)c2cnn(-c3ccc(F)cc3)c2N)c1`, for which, in assay [1], the liver cell % of control was determined as 102% and the parasite % of control is 61.7% (inactive). Also, in assay [2], the percent of negative control (+Dex) is 114% (inactive) and the z-score was 2.75. Moreover, in assay [3], the EGFP object count worked out at 4.5 and the EGFP/DsRed ratio is 0.122 (inactive). Also, the fraction signal in assay [4] is 0.01 (inactive).
Consider `COc1ccc(O)c(C(=O)c2ccc(C(=O)NC3CCCNCC3NC(=O)c3ccncc3)cc2)c1F` (stereo not given), for which, in assay [1], the liver cell % of control was 115% and the parasite % of control is 83.5% (inactive). Moreover, in assay [2], the percent of negative control (+Dex) is 68.5% (active) and the z-score is -3.04. Moreover, in assay [3], the EGFP object count was determined as 10.5 and the EGFP/DsRed ratio was 0.105 (inactive). Further, in assay [4], the fraction signal was 0.0035 (inactive).
Consider `COc1cccc(C2=C(c3cn(C)c4ccc(Cl)cc34)C(=O)NC2=O)c1`, for which, in assay [1], the liver cell % of control is 197% and the parasite % of control was 11.6% (inactive). Besides, in assay [2], the percent of negative control (+Dex) is 139% (inactive) and the z-score is 0.245. Further, in assay [3], the EGFP object count came to 13.5 and the EGFP/DsRed ratio is 0.277 (inactive). Also, the fraction signal in assay [4] is -0.0075 (inactive).
On to `Cn1c(=O)c(Oc2ccc(F)cc2F)cc2cnc(NC3CCOC3)nc21` (stereo not given), for which, in assay [1], the liver cell % of control amounted to 96.2% and the parasite % of control is 51.2% (inactive). In assay [2], the percent of negative control (+Dex) is 104% (inactive) and the z-score amounted to 0.575. In assay [3], the EGFP object count was found to be 4.5 and the EGFP/DsRed ratio was 0.257 (inactive). For the same molecule, the fraction signal in assay [4] was -0.001 (inactive).
Regarding `CON=C(c1ccccc1)c1cnn(-c2ccccc2)c1N`, in assay [1], the liver cell % of control amounted to 121% and the parasite % of control is 79.3% (inactive). For the same molecule, in assay [2], the percent of negative control (+Dex) is 98.5% (inactive) and the z-score stood at 0.245. In assay [3], the EGFP object count was 3.5 and the EGFP/DsRed ratio is 0.128 (inactive). The fraction signal in assay [4] was 0.0055 (inactive).
Regarding `Cn1c(=O)c(Cc2ccccc2F)cc2cnc(NC3CCOCC3)nc21`, in assay [1], the liver cell % of control is 106% and the parasite % of control is 64.6% (inactive). In assay [2], the percent of negative control (+Dex) is 107% (inactive) and the z-score was 0.55. Further, in assay [3], the EGFP object count came out at 2.5 and the EGFP/DsRed ratio is 0.0998 (inactive). Further, in assay [4], the fraction signal is 0.0035 (inactive).
Turning to `Cn1cc(C2=C(c3c4n(c5ccccc35)CCC(CN)CC4)C(=O)NC2=O)c2ccccc21` (stereo not given), in assay [1], the liver cell % of control turned out to be 127% and the parasite % of control is 42.3% (inactive). For the same molecule, in assay [2], the percent of negative control (+Dex) was 94% (inactive) and the z-score is -0.165. Besides, in assay [3], the EGFP object count was found to be 30.5 and the EGFP/DsRed ratio was 0.0801 (inactive). Further, in assay [4], the fraction signal was -0.003 (inactive).
On to `CC(=C1SC(=NCc2cccs2)NC1=O)c1ccc2ncccc2c1`, for which, in assay [1], the liver cell % of control came out at 89.5% and the parasite % of control was 33.7% (inactive). Besides, in assay [2], the percent of negative control (+Dex) is 92.5% (inactive) and the z-score was -0.085. Besides, in assay [3], the EGFP object count stood at 5 and the EGFP/DsRed ratio was 0.0357 (inactive). For the same molecule, the fraction signal in assay [4] is -0.009 (inactive).
With `O=C1NC(=NC(CO)Cc2ccccc2)SC1=Cc1ccc2ncccc2c1` (stereo not given), in assay [1], the liver cell % of control is 107% and 106%; the parasite % of control is 258% (inactive) and 60% (inactive). Moreover, in assay [2], the percent of negative control (+Dex) is 91.5% (inactive) and 102% (inactive); the z-score is -0.515 and 0.03. Besides, in assay [3], the EGFP object count is 6.5 and 4; the EGFP/DsRed ratio was 0.117 (inactive) and 0.195 (inactive). The fraction signal in assay [4] was -0.0075 (inactive) and -0.0115 (inactive).
As to `O=C1NC(=NCCc2ccc(F)cc2)SC1=Cc1ccc2ncccc2c1`, in assay [1], the liver cell % of control was 127% and the parasite % of control is 57.5% (inactive). For the same molecule, in assay [2], the percent of negative control (+Dex) is 99.5% (inactive) and the z-score was 0.5. In assay [3], the EGFP object count turned out to be 1.5 and the EGFP/DsRed ratio is 0.0132 (inactive). Also, in assay [4], the fraction signal is 0.0035 (inactive).
`O=C1NC(=NCCCc2ccccc2)SC1=Cc1ccc2ncccc2c1`: in assay [1], the liver cell % of control is 104% and the parasite % of control was 43% (inactive). In addition, in assay [2], the percent of negative control (+Dex) was 83% (inactive) and the z-score is -0.69. For the same molecule, in assay [3], the EGFP object count was 5 and the EGFP/DsRed ratio was 0.104 (inactive). Besides, the fraction signal in assay [4] was -0.011 (inactive).
Turning to `Cn1cc(C2=C(c3cn(CCSC(=N)N)c4ccccc34)C(=O)NC2=O)c2ccccc21`, in assay [1], the liver cell % of control was determined as 92.2% and the parasite % of control was 26.4% (inactive). Further, in assay [2], the percent of negative control (+Dex) was 96.5% (inactive) and the z-score is 0.445. Also, in assay [3], the EGFP object count was 2.5 and the EGFP/DsRed ratio is 0.00335 (inactive). Also, in assay [4], the fraction signal was -0.018 (inactive).
Turning to `Nc1c(C(=O)c2cccc(C#CCO)c2)cnn1-c1ccc(F)cc1`, in assay [1], the liver cell % of control is 100% and the parasite % of control is 58.9% (inactive). Besides, in assay [2], the percent of negative control (+Dex) was 108% (inactive) and the z-score came to 1.13. Further, in assay [3], the EGFP object count turned out to be 1.5 and the EGFP/DsRed ratio was 0.0236 (inactive). For the same molecule, the fraction signal in assay [4] was 0.008 (inactive).
Take `CON=C1NC(=O)C(=Cc2ccc3ncccc3c2)S1`: in assay [1], the liver cell % of control was 89.4% and the parasite % of control is 71.6% (inactive). For the same molecule, in assay [2], the percent of negative control (+Dex) is 113% (inactive) and the z-score was 2.23. For the same molecule, in assay [3], the EGFP object count came out at 3.5 and the EGFP/DsRed ratio was 0.0939 (inactive). Further, in assay [4], the fraction signal was -0.005 (inactive).
As for `O=C1NC(=O)C(=Cc2ccc3ncccc3c2)S1`, in assay [1], the liver cell % of control is 98% and the parasite % of control is 60.7% (inactive). In assay [2], the percent of negative control (+Dex) is 126% (active) and the z-score amounted to 3.21. Also, in assay [3], the EGFP object count was 5 and the EGFP/DsRed ratio is 0.206 (inactive). The fraction signal in assay [4] was 0.005 (inactive).
Turning to `N#Cc1ccc(C(=O)c2cnn(-c3ccc(F)cc3)c2N)cc1`, in assay [1], the liver cell % of control was determined as 103% and the parasite % of control is 59.8% (inactive). Besides, in assay [2], the percent of negative control (+Dex) is 131% (active) and the z-score turned out to be 1.97. For the same molecule, in assay [3], the EGFP object count was 13 and the EGFP/DsRed ratio is 0.456 (inactive). Besides, the fraction signal in assay [4] was 0.0095 (inactive).
Consider `CN1CCN(c2ccc(Nc3nc(N)c(C(=O)c4ccc5c(c4)OCCO5)s3)cc2)CC1`, for which, in assay [1], the liver cell % of control came out at 108% and the parasite % of control is 46.7% (inactive). In assay [2], the percent of negative control (+Dex) is 138% (inactive) and the z-score is 3.58. In assay [3], the EGFP object count worked out at 4.5 and the EGFP/DsRed ratio is 0.151 (inactive). Besides, in assay [4], the fraction signal is -0.018 (inactive).
In the case of `Cn1c(=O)c(Oc2ccc(F)cc2F)cc2cnc(NC(CO)CO)nc21`, in assay [1], the liver cell % of control was determined as 113% and the parasite % of control was 64.2% (inactive). Besides, in assay [2], the percent of negative control (+Dex) was 108% (inactive) and the z-score came to 0.05. In addition, in assay [3], the EGFP object count came out at 2.5 and the EGFP/DsRed ratio was 0.0637 (inactive). Moreover, the fraction signal in assay [4] is 0.0035 (inactive).
Regarding `COc1cc[nH]c1C=C1C(=O)Nc2ccc(F)c(I)c21`, in assay [1], the liver cell % of control amounted to 98.3% and the parasite % of control is 40.2% (inactive). For the same molecule, in assay [2], the percent of negative control (+Dex) was 98% (inactive) and the z-score came to 0.98. Also, in assay [3], the EGFP object count is 46 and the EGFP/DsRed ratio was 0.596 (inactive). For the same molecule, the fraction signal in assay [4] is 0.0015 (inactive).
Consider `CC(=O)Nc1ccc2c(C3=C(c4cn(C)c5ccccc45)C(=O)NC3=O)cn(C)c2c1`, for which, in assay [1], the liver cell % of control stood at 83.1% and the parasite % of control was 16.4% (inactive). Also, in assay [2], the percent of negative control (+Dex) is 114% (inactive) and the z-score is -1.25. Also, in assay [3], the EGFP object count was determined as 61.5 and the EGFP/DsRed ratio was 0.596 (active). For the same molecule, the fraction signal in assay [4] is -0.009 (inactive).
